The nature of assay [1]: NCI Yeast Anticancer Drug Screen. Data for the rad50 strain (AID 155).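 Also: 0% = growth of vehicle-only cultures of the same strain.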 The following applies: S. cerevisiae rad50 strain growth inhibition, stronger effect = higher value. The procedure, abridged:
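DNA repair mutant yeast, compound exposure, growth read-out; inhibition is taken relative to vehicle.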

The nature of assay [2]: NCI Yeast Anticancer Drug Screen. Data for the mec2-1 strain (AID 157). The following applies: S. cerevisiae mec2-1 strain, stronger effect = higher value. The procedure, abridged: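 Strain: mec2-1 (DNA repair/cell cycle alteration). Compound exposure, then growth measured; inhibition expressed relative to vehicle.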
Assay [3] is described as follows: NCI Yeast Anticancer Drug Screen. Data for the sgs1 mgt1 strain (AID 161).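 Also: 0% = growth of cultures given vehicle only.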 Particulars: S. cerevisiae sgs1 mgt1 strain, stronger effect = higher value. The method, boiled down: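 Test agents were incubated with a DNA-repair-mutant yeast strain. Growth was then read and compared against vehicle-treated controls.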
Assay [4] is described as follows: NCI Yeast Anticancer Drug Screen. Data for the cln2 rad14 strain (AID 165).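 Also: 0% = growth equal to vehicle treated cultures.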 Particulars: S. cerevisiae cln2 rad14 strain, stronger effect = higher value. The method, boiled down:
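Compounds are applied to the cln2 rad14 yeast strain, and growth is then compared with that of vehicle-treated cultures to give inhibition.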

Assay [5] can be described thus: NCI Yeast Anticancer Drug Screen. Data for the bub3 strain (AID 167). Particulars: S. cerevisiae bub3 mutant strain, stronger effect = higher value. The method, boiled down:
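In this screen, a yeast mutant lacking normal mitotic checkpoint function is challenged with compound. Relative growth versus vehicle gives the inhibition value.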

A short description of assay [6]: NCI Yeast Anticancer Drug Screen. Data for the mlh1 rad18 strain (AID 175). The following applies: S. cerevisiae mlh1 rad18 strain growth inhibition, stronger effect = higher value. The method, boiled down: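 Read-out is yeast growth inhibition, calculated against vehicle-only controls. The compound was applied to a strain engineered with DNA damage repair alterations.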
[7] abbreviates: at 5.0 µM (retest, dose inferred, filed as 0.5).
[8] abbreviates: at 50.0 µM (retest, dose inferred, filed as 5.0).

Compounds without any hit were thinned out: in the full panel of roughly 79,000, 15% have a hit. A number with no mark means an inactive call. Activity calls are given as the source filed them. Rule as the data show it: active = growth inhibition above about 70%; inactive = the rest.

For `O=[N+]([O-])c1ccc(Cl)cc1C(Nc1nncs1)Nc1nncs1`, the growth inhibition in assay [1] (setting [7]) is 8%; in assay [1] (setting [8]), 81% (active); in assay [1] (at 50.0 µM), 74.7% (active); in assay [2] (setting [7]), 7%; in assay [2] (setting [8]) it was 76% (active); in assay [2] (at 50.0 µM), 40.6%. Also, the growth inhibition is 17% in assay [3] (setting [7]); 84% (active) in assay [3] (setting [8]); 86% (active) in assay [3] (at 50.0 µM); 2% in assay [4] (setting [7]); 55% in assay [4] (setting [8]); 41.2% in assay [4] (at 50.0 µM). Besides, the growth inhibition was -1% in assay [5] (setting [7]); 58% in assay [5] (setting [8]); 57.4% in assay [5] (at 50.0 µM); 0% in assay [6] (setting [7]); 88% (active) in assay [6] (setting [8]); 80% (active) in assay [6] (at 50.0 µM).

With `CCCCCCCCCCCCN(CCO)CCO`, the growth inhibition in assay [1] (setting [7]) was 68%; in assay [1] (setting [8]) it was 95% (active); in assay [1] (at 50.0 µM), 74.9% (active); in assay [2] (setting [7]), 36%; in assay [2] (setting [8]), 96% (active); in assay [2] (at 50.0 µM) it was 79.3% (active). The growth inhibition in assay [3] (setting [7]) is 63%; in assay [3] (setting [8]), 96% (active); in assay [3] (at 50.0 µM), 89.5% (active); in assay [4] (setting [7]), 67%; in assay [4] (setting [8]), 92% (active); in assay [4] (at 50.0 µM) it was 73.8% (active). Also, the growth inhibition in assay [5] (setting [7]) is 57%; in assay [5] (setting [8]), 98% (active); in assay [5] (at 50.0 µM), 60.6%; in assay [6] (setting [7]) it was 41%; in assay [6] (setting [8]), 91% (active); in assay [6] (at 50.0 µM) it was 85.2% (active).

As to `CCCCCCCCCCCC(N)c1ccccc1` (configuration not stated), the growth inhibition is 99% (active) in assay [1] (setting [7]); 99% (active) in assay [1] (setting [8]); 99.5% (active) in assay [1] (at 50.0 µM); 99% (active) in assay [2] (setting [7]); 99% (active) in assay [2] (setting [8]); 99.5% (active) in assay [2] (at 50.0 µM). The growth inhibition is 99% (active) in assay [3] (setting [7]); 99% (active) in assay [3] (setting [8]); 99.2% (active) in assay [3] (at 50.0 µM); 99% (active) in assay [4] (setting [7]); 99% (active) in assay [4] (setting [8]); 99.1% (active) in assay [4] (at 50.0 µM). For the same molecule, the growth inhibition is 99% (active) in assay [5] (setting [7]); 99% (active) in assay [5] (setting [8]); 99.2% (active) in assay [5] (at 50.0 µM); 99% (active) in assay [6] (setting [7]); 99% (active) in assay [6] (setting [8]); 99.5% (active) in assay [6] (at 50.0 µM).

As for `N#CCCN(CCC#N)c1ccc(C(Sc2ccccc2)C(NC(=O)c2cc([N+](=O)[O-])ccc2Cl)C(=O)Sc2ccccc2)cc1` (configuration not stated), the growth inhibition in assay [1] (setting [7]) is 29%; in assay [1] (setting [8]) it was 74% (active); in assay [1] (at 50.0 µM), 75.7% (active); in assay [2] (setting [7]), 25%; in assay [2] (setting [8]), 93% (active); in assay [2] (at 50.0 µM) it was 58.8%. The growth inhibition was 30% in assay [3] (setting [7]); 85% (active) in assay [3] (setting [8]); 51.3% in assay [3] (at 50.0 µM); 16% in assay [4] (setting [7]); 37% in assay [4] (setting [8]); 51.6% in assay [4] (at 50.0 µM). Also, the growth inhibition in assay [5] (setting [7]) was 22%; in assay [5] (setting [8]) it was 91% (active); in assay [5] (at 50.0 µM) it was 74.7% (active); in assay [6] (setting [7]) it was 47%; in assay [6] (setting [8]), 85% (active); in assay [6] (at 50.0 µM), 73.3% (active).

With `CC(=O)OCC1OC(n2c(O)c(N=NC(N)=S)c3ccc([N+](=O)[O-])cc32)C(OC(C)=O)C1OC(C)=O` (configuration not stated), the growth inhibition in assay [1] (setting [7]) was 12%; in assay [1] (setting [8]), 95% (active); in assay [1] (at 50.0 µM), 96.5% (active); in assay [2] (setting [7]), 5%; in assay [2] (setting [8]) it was 47%; in assay [2] (at 50.0 µM), 34.6%. Besides, the growth inhibition in assay [3] (setting [7]) was -9%; in assay [3] (setting [8]) it was 72% (active); in assay [3] (at 50.0 µM), 71.5% (active); in assay [4] (setting [7]), -33%; in assay [4] (setting [8]), 23%; in assay [4] (at 50.0 µM) it was -1.15%. Also, the growth inhibition is 6% in assay [5] (setting [7]); 34% in assay [5] (setting [8]); 53.3% in assay [5] (at 50.0 µM); -1% in assay [6] (setting [7]); 68% in assay [6] (setting [8]); 61.3% in assay [6] (at 50.0 µM).

For `c1ccc2cc3c(cc2c1)Nc1c2ccccc2nc2cccc-3c12`, the growth inhibition is 31% in assay [1] (setting [7]); 70% (active) in assay [1] (setting [8]); 54% in assay [1] (at 50.0 µM); 17% in assay [2] (setting [7]); 57% in assay [2] (setting [8]); 70.5% (active) in assay [2] (at 50.0 µM). Further, the growth inhibition in assay [3] (setting [7]) was 24%; in assay [3] (setting [8]), 72% (active); in assay [3] (at 50.0 µM), 79.4% (active); in assay [4] (setting [7]), 25%; in assay [4] (setting [8]), 54%; in assay [4] (at 50.0 µM), 56.5%. In addition, the growth inhibition in assay [5] (setting [7]) is 15%; in assay [5] (setting [8]) it was 78% (active); in assay [5] (at 50.0 µM), 81.3% (active); in assay [6] (setting [7]), 29%; in assay [6] (setting [8]) it was 71% (active); in assay [6] (at 50.0 µM) it was 89.8% (active).

Turning to `CCc1ccc(C(=O)O)c2ccccc12`, the growth inhibition in assay [1] (setting [7]) is -8%; in assay [1] (setting [8]), 81% (active); in assay [1] (at 50.0 µM), 68.1%; in assay [2] (setting [7]) it was 8%; in assay [2] (setting [8]) it was 48%; in assay [2] (at 50.0 µM), 24.9%. Further, the growth inhibition in assay [3] (setting [7]) was -2%; in assay [3] (setting [8]), 72% (active); in assay [3] (at 50.0 µM), 35.1%; in assay [4] (setting [7]) it was 8%; in assay [4] (setting [8]) it was 69%; in assay [4] (at 50.0 µM), 51.6%. For the same molecule, the growth inhibition is -6% in assay [5] (setting [7]); 62% in assay [5] (setting [8]); 8.4% in assay [5] (at 50.0 µM); -1% in assay [6] (setting [7]); 85% (active) in assay [6] (setting [8]); 51.6% in assay [6] (at 50.0 µM).

Turning to `Cc1nc(Cl)c(C#N)c(C)c1[N+](=O)[O-]`, the growth inhibition was -103% in assay [1] (setting [7]); 91% (active) in assay [1] (setting [8]); 79.9% (active) in assay [1] (at 50.0 µM); -31% in assay [2] (setting [7]); 81% (active) in assay [2] (setting [8]); 81.9% (active) in assay [2] (at 50.0 µM). The growth inhibition in assay [3] (setting [7]) is -46%; in assay [3] (setting [8]), 84% (active); in assay [3] (at 50.0 µM) it was 70.3% (active); in assay [4] (setting [7]) it was -37%; in assay [4] (setting [8]), 75% (active); in assay [4] (at 50.0 µM), 87% (active). In addition, the growth inhibition was -63% in assay [5] (setting [7]); 83% (active) in assay [5] (setting [8]); 75.3% (active) in assay [5] (at 50.0 µM); -115% in assay [6] (setting [7]); 91% (active) in assay [6] (setting [8]); 84.8% (active) in assay [6] (at 50.0 µM).

As for `COc1cc(C)c2sc3ccccc3c(=O)c2c1NCCCN(C)C`, the growth inhibition in assay [1] (setting [7]) is 1%; in assay [1] (setting [8]), 51%; in assay [1] (at 50.0 µM), 72.3% (active); in assay [2] (setting [7]), -4%; in assay [2] (setting [8]), -6%; in assay [2] (at 50.0 µM), 37%. For the same molecule, the growth inhibition in assay [3] (setting [7]) was -2%; in assay [3] (setting [8]), 58%; in assay [3] (at 50.0 µM), 70.3% (active); in assay [4] (setting [7]) it was -4%; in assay [4] (setting [8]) it was 51%; in assay [4] (at 50.0 µM), 14.6%. Also, the growth inhibition was 0% in assay [5] (setting [7]); 53% in assay [5] (setting [8]); 27.1% in assay [5] (at 50.0 µM); -3% in assay [6] (setting [7]); 54% in assay [6] (setting [8]); 95.3% (active) in assay [6] (at 50.0 µM).

The values above are taken from PubChem BioAssay (NCI).
